Source: PubChem BioAssay (EPA / NIEHS)
Values joined by “and” are separate entries in the source; they are usually repeats but may differ in a detail not shown here. Equal values may be shown once. Inconclusive results are not listed. A structure can be active in one record and inactive in another. Active and inactive are the calls of the source. How the source made its calls, unless noted: active means hit-call score of the fitted dose curve at least 0.9, where 1 is the maximum; inactive means score below 0.9.

What was measured:
[1] = ACEA_ER_80hr: ACEA Biosciences xCELLigence Real-Time Cell Analysis on Estrogen Receptor Agonism for Proliferation (AID 2282667; active means hit-call score of the fitted dose curve at least 0.9, where 1 is the maximum); settings: T47D proliferation, impedance (xCELLigence), 80 h
Method in brief: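 Impedance readout (RT-CES) of T47D proliferation at 80 h post-dose; gain of signal vs DMSO baseline. Compounds: 8 conc, 1:4 serial, top 100 uM final, ≤0.5% DMSO; biological duplicate.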

[2] = APR_HepG2_CellCycleArrest_24hr: Apredica 24-hour HepG2 Assay for Cell Cycle Arrest (AID 2282905); settings: imaging, actives raise or lower the signal;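 further: cell cycle arrest scored as ratio of 2N to 4N nuclear DNA content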
Method in brief: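 Compounds (0.39 to 200 uM, final DMSO 0.5% v/v) are applied to HepG2 cells for 24 hours; cells are then fixed, permeabilized and nuclei labeled with Hoechst 33342. Automated imaging measures DNA content, and activity is fitted in both directions against DMSO.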

[3] = APR_HepG2_NuclearSize_24hr: Apredica 24-hour HepG2 Assay for Nuclear Size (AID 2282907); settings: high-content imaging, actives raise or lower the signal
Method in brief: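 Nuclear size is measured by fluorescence high-content imaging of Hoechst-labelled HepG2 nuclei after 24 hr of treatment (0.39–200 uM, 0.5% DMSO). Cells are fixed in 3.7% formaldehyde before staining, and DMSO serves as the baseline for bidirectional curve fitting.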

[4] = APR_HepG2_CellLoss_24hr: Apredica 24-hour HepG2 Assay for Cell Loss (AID 2282908); settings: high-content imaging;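 on AC50: fit in both directions so a hit may be cell loss or gain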
Method in brief: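 Nuclear count serves as the viability measure: treated cells are fixed, permeabilized and labelled with Hoechst 33342, and six images per well are analysed to identify valid nuclei. Doses span 0.39–200 uM, and activity in either direction is scored against DMSO.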

[5] = APR_HepG2_MicrotubuleCSK_24hr: Apredica 24-hour HepG2 Assay for Microtubule CSK Stabilty (AID 2282909); settings: HepG2 microtubule cytoskeleton imaging, actives raise or lower the signal
Method in brief: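 Compounds were applied to HepG2 cells for 24 hours across 0.39–200 uM in duplicate, with final DMSO at 0.5% v/v. Fixed, permeabilized cells were labeled for alpha-tubulin and nuclei, and tubulin fluorescence was quantified by imaging, fitted bidirectionally against DMSO.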

[6] = APR_HepG2_MitoticArrest_24hr: Apredica 24-hour HepG2 Assay for Mitotic Arrest (AID 2282910); settings: high-content imaging, actives raise or lower the signal
Method in brief: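 HepG2, 24 hr dosing, 0.39–200 uM, 0.5% DMSO final. Formaldehyde-fixed, Triton-permeabilised, anti-phospho-histone H3 plus Hoechst. ArrayScan imaging at 20x; bidirectional fit vs DMSO baseline.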

[7] = APR_HepG2_MitoMembPot_24hr: Apredica 24-hour HepG2 Assay for Mitochondrial Membrane Potential (AID 2282911); settings: imaging, actives raise or lower the signal
Method in brief: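 HepG2, 24 hr dosing, 10 concentrations 0.39–200 uM, 0.5% DMSO final. Live-cell MitoTracker Red CMXRos 250 nM 30 min, then 3.7% formaldehyde fix. HCS fluorescence imaging, 20x; bidirectional fit vs DMSO baseline.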

[8] = APR_HepG2_p53Act_24hr: Apredica 24-hour HepG2 Assay for p53 Activation (AID 2282913); settings: high-content imaging, actives raise or lower the signal;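 further: p53 protein immunofluorescence averaged per cell in HepG2 with Hoechst nuclei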
Method in brief: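 Read-out: Cy5 immunofluorescence for p53 in fixed, permeabilized HepG2, imaged by HCS with Hoechst-defined nuclei. Dosing was 24 hr at 0.39–200 uM in 0.5% DMSO. Curves were fitted bidirectionally relative to DMSO.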

[9] = APR_HepG2_CellCycleArrest_72hr: Apredica 72-hour HepG2 Assay for Cell Cycle Arrest (AID 2282914); settings: high-content imaging, actives raise or lower the signal
Method in brief: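 HepG2, 72 hr exposure, 10-point 0.39–200 uM, duplicate, 0.5% DMSO final. Fix 3.7% formaldehyde 30 min RT, Triton X-100 0.5%, Hoechst 33342 2 ug/mL. ArrayScan 20x, six fields/well; DNA content per nucleus; bidirectional fit vs DMSO.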

[10] = APR_HepG2_CellLoss_72hr: Apredica 72-hour HepG2 Assay for Cell Loss (AID 2282915); settings: high-content imaging
Method in brief: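 HepG2 cells exposed 72 h to compound at 0.39–200 uM (10 concentrations, duplicate) in 0.5% DMSO. Fixed with 3.7% formaldehyde and Hoechst 33342-stained. Imaged at 20x; nuclear count gives cell number, fitted bidirectionally versus DMSO.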

[11] = APR_HepG2_P-H2AX_72hr: Apredica 72-hour HepG2 Assay for H2AX Phosphorylation (AID 2282916); settings: imaging, actives raise or lower the signal;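 further: phospho-histone H2A.x immunostain intensity per cell marking DNA damage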
Method in brief: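 Human hepatoma HepG2 cells are dosed across ten concentrations (0.39 to 200 uM, 0.5% v/v DMSO) and incubated 72 hr. Phospho-histone H2A.x is then detected by antibody staining alongside c-Jun and Hoechst, and quantified by automated fluorescence imaging.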

[12] = APR_HepG2_MitoMembPot_72hr: Apredica 72-hour HepG2 Assay for Mitochondrial Membrane Potential (AID 2282917); settings: imaging, actives raise or lower the signal
Method in brief: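 HepG2 cells dosed 72 hr with compound at 0.39–200 uM in duplicate, 0.5% v/v DMSO final. Mitochondria stained with 250 nM MitoTracker Red CMXRos for 30 min before formaldehyde fixation, imaged by high-content fluorescence; bidirectional fit versus DMSO.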

[13] = APR_HepG2_MitoticArrest_72hr: Apredica 72-hour HepG2 Assay for Mitotic Arrest (AID 2282918); settings: high-content imaging, actives raise or lower the signal
Method in brief: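 HepG2, 72 hr exposure, 0.39–200 uM in duplicate, 0.5% v/v DMSO final. Formaldehyde-fixed, Triton-permeabilized, anti-phospho-histone H3/FITC plus Hoechst. ArrayScan imaging at 20x; curves fit bidirectionally against DMSO baseline.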

[14] = APR_HepG2_MicrotubuleCSK_72hr: Apredica 72-hour HepG2 Assay for Microtubule CSK Stabilty (AID 2282919); settings: HepG2 microtubule cytoskeleton, high-content imaging, actives raise or lower the signal
Method in brief: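 HepG2, 72 hr cmpd exposure, 0.39–200 uM (10 pts, duplicate), 0.5% DMSO. 3.7% formaldehyde fix, 0.5% Triton perm, anti-alpha-tubulin/Cy5 plus Hoechst. HCS fluorescence intensity; bidirectional fit vs DMSO baseline; taxol as positive control.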

[15] = APR_HepG2_P-H2AX_24hr: Apredica 24-hour HepG2 Assay for H2AX Phosphorylation (AID 2282920); settings: high-content imaging, actives raise or lower the signal
Method in brief: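 HCS fluorescence imaging of phospho-H2A.x immunostain (with Hoechst 33342 nuclear counterstain) in HepG2 after 24 hr compound exposure; 10 concentrations, 0.39–200 uM, duplicate wells, 0.5% v/v DMSO. Gain or loss of signal fitted relative to DMSO baseline.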

[16] = APR_HepG2_StressKinase_24hr: Apredica 24-hour HepG2 Assay for Stress Kinase (AID 2282922); settings: HepG2 stress kinase (phospho-c-Jun) imaging, actives raise or lower the signal
Method in brief: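 Read-out: phospho-c-Jun immunofluorescence (Cy3 secondary) quantified by high-content imaging at 20x, nuclei defined by Hoechst 33342. Human HepG2 liver cells dosed 24 hr, 0.39–200 uM, DMSO 0.5% v/v; gain or loss of signal fitted relative to DMSO.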

[17] = APR_HepG2_MitoMass_72hr: Apredica 72-hour HepG2 Assay for Mitochondrial Mass (AID 2282924); settings: high-content imaging, actives raise or lower the signal;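 further: MitoTracker Red CMXRos stain intensity per cell imaged as mitochondrial mass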
Method in brief: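 Read-out: MitoTracker Red fluorescence intensity from automated imaging (20x, six fields per well) in human HepG2 liver cells. Dosing ran 72 hr, 0.39–200 uM, 0.5% DMSO; bidirectional curve fitting versus DMSO baseline.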

[18] = APR_HepG2_MitoMass_24hr: Apredica 24-hour HepG2 Assay for Mitochondrial Mass (AID 2282912); settings: high-content imaging, actives raise or lower the signal
Method in brief: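 After 24 hr of treatment at 0.39 to 200 uM, HepG2 cells take up 250 nM MitoTracker Red CMXRos for 30 min and are then fixed with 3.7% formaldehyde. Per-well images are quantified, and any change in either direction is scored against solvent.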

[19] = APR_HepG2_StressKinase_72hr: Apredica 72-hour HepG2 Assay for Stress Kinase (AID 2282921); settings: HepG2 stress kinase (phospho-c-Jun) imaging, actives raise or lower the signal
Method in brief: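 After a 72 h compound treatment spanning 0.39 to 200 uM, formaldehyde-fixed cells are labelled for phosphorylated c-Jun and nuclei, imaged by automated fluorescence microscopy, and activity is fitted in both directions relative to DMSO controls.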

[20] = APR_HepG2_p53Act_72hr: Apredica 72-hour HepG2 Assay for p53 Activation (AID 2282923); settings: high-content imaging, actives raise or lower the signal;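 further: average cellular p53 protein immunofluorescence intensity in HepG2 cells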
Method in brief: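 Imaging-based endpoint: after 72 hr compound exposure (up to 200 uM, 0.5% DMSO), fixed and permeabilized monolayers were labelled with anti-p53 antibody and imaged; signal change in either direction was fitted relative to DMSO controls.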

Measured: AC50

CC(=O)NC1(c2cccc(F)c2)CCN(CC[C@@]2(c3ccc(Cl)c(Cl)c3)CN(c3ccccc3)C(=O)CO2)CC1
inactive: [1] | [3] | [12] | [16] | [17]
active: [2] 26.3 µM | [4] 36.3 µM | [5] 146 µM | [6] 31.6 µM | [7] 90.2 µM | [8] 21.6 µM | [9] 18.7 µM | [10] 21.3 µM | [11] 21.8 µM | [13] 14.8 µM | [14] 37.7 µM | [15] 39.3 µM

O=C(O)Cc1cc(I)c(Oc2cc(I)c(O)c(I)c2)c(I)c1
active: [2] 109 µM | [8] 72.2 µM | [9] 72.5 µM
not listed: [13] | [20]
inactive: all other assays above

CCC(=C(c1ccc(O)cc1)c1ccc(OCCN(C)C)cc1)c1ccccc1
inactive: [1] | [2] | [4] | [5] | [6] | [7] | [9] | [10] | [11] | [12] | [13] | [14] | [15] | [16] | [17]
active: [1] 0.00229 µM

O=c1c(-c2ccc(O)cc2)coc2cc(O)ccc12
active: [1] 330 nM and 318 nM and 427 nM
not listed: [3]
inactive: all other assays above

O=C1OC2(c3ccccc31)c1cc(Br)c(O)c(Br)c1Oc1c2cc(Br)c(O)c1Br
active: [1] 20.5 µM
inactive: [1]

O=C(O)c1ccccc1C(c1ccc(O)cc1)c1ccc(O)cc1
active: [9] 100 µM | [10] 80.2 µM
not listed: [3] | [8] | [13] | [19] | [20]
inactive: all other assays above

CC(C)(C)c1ccc(O)c(C(C)(C)C)c1
active: [4] 38.5 µM | [7] 8.96 µM | [10] 66 µM | [11] 36.5 µM | [15] 42.8 µM | [16] 48.3 µM | [20] 20.3 µM
not listed: [3] | [13] | [19]
inactive: all other assays above

CN1CCC[C@H]1c1cccnc1
not listed: [3] | [8] | [13] | [19] | [20]
inactive: all other assays above

CC(=O)CC(C)(C)O
active: [1] 16.2 µM | [2] 0.0392 µM | [4] 19.8 µM | [5] 0.0415 µM | [6] 0.0402 µM | [8] 0.106 µM | [9] 32.1 µM | [10] 11 µM | [11] 0.032 µM | [14] 0.0173 µM | [15] 19.8 µM | [16] 100 µM | [20] 0.0395 µM
inactive: [7] | [12] | [19] | [17]

OCCC(F)(F)C(F)(F)C(F)(F)C(F)(F)C(F)(F)C(F)(F)C(F)(F)C(F)(F)F
inactive: [1] | [7] | [12] | [14] | [19]
active: [2] 17.6 µM | [4] 27.8 µM | [5] 23.1 µM | [6] 24.1 µM | [8] 25.1 µM | [9] 14.7 µM | [10] 34.8 µM | [11] 29.7 µM | [15] 26.8 µM | [16] 29.2 µM | [17] 102 µM

CCCCCCCCOC(=O)CCCCCCCCC(=O)OCCCCCCCC
not listed: [3] | [13] | [18] | [19] | [20]
inactive: all other assays above

COCC(C)OCC(C)O (configuration not stated)
not listed: [3] | [13] | [19]
inactive: all other assays above

ClC1=C(Cl)C(Cl)(Cl)C(Cl)=C1Cl
not listed: [3] | [13] | [20]
inactive: all other assays above

OC1CCC(C2CCCCC2)CC1 (configuration not stated)
not listed: [3] | [13] | [19] | [20]
inactive: all other assays above
